The results in this text go back to PubChem BioAssay (NCATS).

The structures appear in SMILES notation. Where “and” joins values, the source holds several entries; their conditions need not be identical. Identical values can stand only once. Records with an inconclusive call do not appear. Where a structure was tested more than once in an assay, its records may differ in their call. Calls of active or inactive are those of the source. Unless noted, calls come from the whole dose curve; as a rule, active = well fitted curve in the direction sought with a large enough effect; inconclusive = small, poorly fitted or top-dose-only effect, or another doubt; inactive = no such curve, though single readings can be large; an effect the other way counts as inactive or inconclusive.

The nature of assay [1]: qHTS assay for small molecule agonists of the antioxidant response element (ARE) signaling pathway (AID 651741; active = well fitted activation curve with a large enough effect in the signal ratio; the % refers to the signal ratio; note: potency is the fitted concentration of half-maximal effect; for activation: % of control where 0% means no effect). The method, boiled down: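 Stably integrated ARE-beta-lactamase reporter HepG2 cells; 16 h compound incubation, 37 C; LiveBLAzer FRET substrate 2 h at room temperature; fluorescence intensity.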
Background: In qHTS, concentration-response curves come from the screen itself.

The nature of assay [2]: qHTS assay for small molecule activators of the p53 signaling pathway (AID 651743; active = well fitted activation curve with a large enough effect in the signal ratio, not every such curve was filed as active; the % refers to the signal ratio; note: potency is the fitted concentration of half-maximal effect; for activation: series mostly up to about 92 µM; % of control where 0% means no effect). Conditions: HCT-116 p53RE-bla, beta-lactamase FRET ratio, 16 h; activation: stronger effect = higher value. The essentials: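 Following 16 hours of compound exposure at 37 C, HCT-116 cells bearing the p53RE-bla reporter were loaded with LiveBLAzer B/G FRET substrate for 2 hours at room temperature and fluorescence intensity was recorded.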

Assay [3] is described as follows: qHTS assay for small molecule activators of the nuclear factor-kappa B (NF-kB) signaling pathway (AID 651749; active = well fitted activation curve with a large enough effect in the signal ratio; the % refers to the signal ratio; note: series mostly up to about 77 µM; % of control where 0% means no effect). As to conditions: NF-kB-bla ME-180 cells, beta-lactamase FRET ratio, 16 h; stronger effect = higher value. The essentials:
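In this qHTS format, compounds acting as activators increase NF-kB-driven beta-lactamase in ME-180 cells, measured as disrupted FRET after 16 hr exposure at 37C and 5% CO2.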

Assay [4] can be described thus: qHTS assay for environmental chemicals that activate the Aryl hydrocarbon Receptor (AhR) signaling pathway (AID 651777). Note: % of control where 0% means no effect; nearly all actives have a fitted effect of over 15% in size. Conditions: 1A2-DRE human hepatoma cells, luciferase, 24 h; stronger effect = higher value. The method, boiled down: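 Measured luciferase activity, read 30 min after One-Glo addition at room temperature, from human hepatoma cells bearing a dioxin response element–CYP1A2 promoter reporter and exposed to compound for 24 hr at 37 C.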

In assay [5] the target is Peroxisome proliferator-activated receptor alpha (Homo sapiens) (UniProt Q07869). Nature of the assay: qHTS assay for small molecule agonists of the peroxisome proliferator-activated receptor alpha (PPARalpha) signaling pathway (AID 651778). Note: % of control where 0% means no effect. As to conditions: PathHunter PPARalpha complementation, chemiluminescence, 6 h; stronger effect = higher value. The method, boiled down:
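Enzyme-fragment complementation assay in which ligand-bound PPARalpha translocates and forms an active enzyme that generates chemiluminescence. Cells were plated overnight, exposed to compound for 6 hr at 37 C, and then given detection reagent for 60 min at room temperature.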

Assay [6] has as its target Tumor necrosis factor (Homo sapiens) (UniProt P01375). Description: qHTS assay to identify small molecules that stimulate Tumor Necrosis Factor-alpha (TNF-alpha) secretion (AID 651757; active = well fitted curve in the direction sought with a large enough effect in the signal ratio; the % refers to the signal ratio; note: 0% is about no effect). The essentials: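 Human monocytic THP-1 cells are plated, treated with compound and held at 37 C for 17 hrs. Labeled anti-TNF-alpha antibody mixture is then added; after 3 hr at room temperature, TR-FRET signal reports secreted TNF-alpha.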

For assay [7], the target named is Nuclear receptor ROR-gamma (Homo sapiens) (UniProt P51449). Description: qHTS assay for small molecule antagonists of the retinoid-related orphan receptor gamma (ROR-gamma) signaling pathway (AID 651802). Note: nearly all actives have a fitted effect of over 60% in size. Note: potency is the fitted concentration of half-maximal effect. The essentials:
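Steps: cells dispensed; compound or DMSO transferred by pin tool; doxycycline added to induce the ROR response element-driven luciferase; plates held 16hr at 37C; ONE-Glo added and luminescence measured.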

The nature of assay [8]: qHTS assay for small molecule disruptors of the mitochondrial membrane potential - 1 hr assay (AID 651754; calls by dose curve; note: nearly all actives have a fitted effect of over 35% in size; note: potency is the fitted concentration of half-maximal effect). The essentials:
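Loss of mitochondrial potential shifts the cationic dye from red mitochondrial aggregates to green cytoplasmic monomers. Cells (HepG2) are treated with compound for 1 hr before a 30 min dye incubation at 37C.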

Assay [9] in a line: qHTS assay for small molecule disruptors of the mitochondrial membrane potential - 5 hr assay (AID 651755; calls by dose curve; note: nearly all actives have a fitted effect of over 40% in size; note: potency is the fitted concentration of half-maximal effect). The method, boiled down: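 Read-out: ratiometric Mito-MPS fluorescence, green monomer (ex 490/em 535) vs red mitochondrial aggregate (ex 540/em 590). HepG2 cells treated 5 hr at 37C before 30 min dye loading.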
Assay [10] in a line: qHTS assay to identify small molecules that stimulate interleukin-8 (IL-8) secretion (AID 651758; active = well fitted activation curve with a large enough effect in the signal ratio; the % refers to the signal ratio; note: 0% is about no effect). The method, boiled down:
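Compounds are added to THP-1 cells (2000 per well) and left 16 hrs at 37 C. A labeled anti-IL-8 antibody pair is then added, and IL-8 secretion is measured by time-resolved FRET after 1-3 hrs at room temperature.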

Assay [11] concerns the target Ubiquitin carboxyl-terminal hydrolase 2 (Homo sapiens) (UniProt O75604). Nature of the assay: qHTS for Inhibitors of Ubiquitin-specific Protease USP2a Using CHOP2 as the Reporter: K484 Substrate (AID 652173).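 Note: cleavage of internally quenched K48 di-ubiquitin substrate measured as rising fluorescence over time; nearly all actives have a fitted effect of over 70% in size.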 The method, boiled down:
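Kinetic fluorescence (Ex 525/Em 598) tracked cleavage of an internally quenched K48 di-ubiquitin substrate, added as a 100 nM solution. The enzyme was added as a 5 nM USP2 solution before compound pinning, with no-enzyme controls. Buffer: Tris pH 8, beta-mercaptoethanol, CHAPS.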

Sequence of Nuclear receptor ROR-gamma (Homo sapiens) (P51449 whole entry, looked up): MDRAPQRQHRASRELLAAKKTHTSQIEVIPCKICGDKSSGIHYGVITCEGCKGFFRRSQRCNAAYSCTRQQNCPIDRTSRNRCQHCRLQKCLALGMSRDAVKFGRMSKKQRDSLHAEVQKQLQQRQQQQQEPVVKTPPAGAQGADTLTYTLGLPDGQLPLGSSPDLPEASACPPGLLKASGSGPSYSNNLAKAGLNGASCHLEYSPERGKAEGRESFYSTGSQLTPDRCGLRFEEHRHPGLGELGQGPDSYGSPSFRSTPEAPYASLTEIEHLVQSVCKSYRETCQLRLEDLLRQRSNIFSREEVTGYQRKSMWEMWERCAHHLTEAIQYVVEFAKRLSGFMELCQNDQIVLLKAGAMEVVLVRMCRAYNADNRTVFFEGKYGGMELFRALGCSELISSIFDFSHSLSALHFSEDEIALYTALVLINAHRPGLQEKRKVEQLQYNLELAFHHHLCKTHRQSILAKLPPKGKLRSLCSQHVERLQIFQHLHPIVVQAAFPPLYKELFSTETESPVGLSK
Sequence of Tumor necrosis factor (Homo sapiens) (P01375 whole entry, looked up): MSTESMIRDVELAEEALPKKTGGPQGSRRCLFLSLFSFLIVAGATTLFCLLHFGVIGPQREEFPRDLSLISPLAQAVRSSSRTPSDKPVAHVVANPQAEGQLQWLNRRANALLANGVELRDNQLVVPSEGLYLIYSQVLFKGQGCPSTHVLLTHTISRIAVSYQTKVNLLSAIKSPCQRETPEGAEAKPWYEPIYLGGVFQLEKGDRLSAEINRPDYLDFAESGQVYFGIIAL
Sequence of Peroxisome proliferator-activated receptor alpha (Homo sapiens) (Q07869 whole entry, looked up, the tested form may be a part): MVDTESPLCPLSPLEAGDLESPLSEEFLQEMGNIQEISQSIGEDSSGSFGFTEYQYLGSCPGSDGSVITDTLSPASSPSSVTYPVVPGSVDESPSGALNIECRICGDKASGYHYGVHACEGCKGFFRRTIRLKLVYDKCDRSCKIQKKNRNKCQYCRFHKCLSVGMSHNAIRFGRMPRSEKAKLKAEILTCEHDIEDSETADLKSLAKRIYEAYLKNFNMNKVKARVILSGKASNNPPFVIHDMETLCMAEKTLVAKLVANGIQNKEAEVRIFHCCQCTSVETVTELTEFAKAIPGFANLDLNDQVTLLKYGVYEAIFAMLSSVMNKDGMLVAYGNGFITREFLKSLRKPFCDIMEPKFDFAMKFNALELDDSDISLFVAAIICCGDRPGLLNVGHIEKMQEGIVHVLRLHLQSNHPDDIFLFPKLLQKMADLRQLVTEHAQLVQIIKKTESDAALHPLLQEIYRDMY
Sequence of Ubiquitin carboxyl-terminal hydrolase 2 (Homo sapiens) (O75604 whole entry, looked up): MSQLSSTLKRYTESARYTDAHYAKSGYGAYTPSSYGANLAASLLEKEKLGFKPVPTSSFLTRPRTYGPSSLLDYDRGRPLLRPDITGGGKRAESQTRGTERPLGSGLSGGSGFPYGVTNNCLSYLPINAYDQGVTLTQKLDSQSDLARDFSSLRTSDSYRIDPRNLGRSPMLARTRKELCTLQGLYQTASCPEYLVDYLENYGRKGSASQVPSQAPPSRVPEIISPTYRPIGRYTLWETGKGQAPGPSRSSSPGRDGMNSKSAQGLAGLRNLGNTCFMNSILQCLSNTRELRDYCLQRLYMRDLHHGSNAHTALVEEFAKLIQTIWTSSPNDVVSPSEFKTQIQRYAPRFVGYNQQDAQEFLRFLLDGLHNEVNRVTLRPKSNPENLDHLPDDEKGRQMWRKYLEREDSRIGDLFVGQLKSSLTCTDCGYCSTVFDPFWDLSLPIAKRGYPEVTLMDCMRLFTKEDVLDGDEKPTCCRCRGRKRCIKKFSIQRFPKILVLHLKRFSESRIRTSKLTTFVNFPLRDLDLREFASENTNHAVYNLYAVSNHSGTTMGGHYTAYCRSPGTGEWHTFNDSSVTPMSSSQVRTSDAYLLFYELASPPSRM

On to `O=C1c2ccccc2C(=O)C1C(=O)C(c1ccccc1)c1ccccc1`, for which the Potency in assay [1] was 61.1 µM (active). The activation in [2] is 23.1% (inactive); in [3] it was -1.82% (inactive); in assay [4] it was 5.81% (inactive). Also, in assay [5], the max response was -1.83% (inactive).

Take `O=C1c2ccccc2C(=O)c2ccccc21`: the activation is 3.87% (inactive) in assay [2], -2.5% (inactive) in assay [3] and 2.59% (inactive) in assay [4]. The max response in [5] was 0.92% (inactive).

For the compound `Nc1ccccc1C(=O)O`, the activation in assay [2] is -0.0398% (inactive); in assay [3], 1.57% (inactive); in assay [4], 3.23% (inactive). Further, the compound was called inactive in [6]. For the same compound, the max response in assay [5] was 0.553% (inactive). Also, the Potency result in [7] is “inactive”.

For the compound `CCC(C)(C)c1ccc(O)cc1`, the Potency entry in assay [1] and in assay [7] was “inactive” throughout. The activation in [2] was 0.115% (inactive) and -4.79% (inactive); in assay [3], -2.14% (inactive) and 1.1% (inactive); in [4], 0.262% (inactive) and -0.822% (inactive). Besides, in assay [6], the call was inactive. For the same compound, the max response in [5] is 5.88% (inactive) and -1.73% (inactive).

Take `C[C@]1(O)CC[C@H]2[C@@H]3CCC4=CC(=O)CC[C@]4(C)[C@@]3(F)[C@@H](O)C[C@@]21C`: the values for the activation in assay [2], in [3] and in assay [4] were -1.51% (inactive), -0.7% (inactive) and 0.165% (inactive), respectively. The Potency result in assay [8] and in [9] was “inactive” each time. Moreover, the compound was called inactive in [6] and in assay [10]. In assay [5], the max response was 3% (inactive).

Regarding `Oc1ccccc1`, the Potency entry in assay [1] is “inactive and 1000 µM (active)”.

With `O=C(O)CCCc1ccc(N(CCCl)CCCl)cc1`, the Potency in assay [2] was 22.4 µM (active) and 35.5 µM (active). Further, the activation in assay [3] is 0.602% (inactive) and -1.35% (inactive); in assay [4], -0.459% (inactive) and 0.835% (inactive). In assay [5], the max response was 0.105% (inactive) and -1.89% (inactive).

As to `CN1C[C@H](C(=O)N[C@]2(C)O[C@@]3(O)[C@@H]4CCCN4C(=O)[C@H](Cc4ccccc4)N3C2=O)C=C2c3cccc4[nH]cc(c34)C[C@H]21`, the Potency in assay [1] was 37.6 µM (active); in [8], 11.9 µM (active); in assay [9], 11.9 µM (active). The activation in assay [2] was -2.39% (inactive) and -2.48% (inactive); in assay [4], 6.16% (inactive) and 6.48% (inactive). For the same compound, in assay [5], the max response is -3.76% (inactive) and -6.49% (inactive).

For `COP(=S)(OC)Oc1cc(Cl)c(Cl)cc1Cl`, the Potency in assay [1] was 24.3 µM (active). The activation in assay [2] is -3.16% (inactive); in assay [3] it was -1.3% (inactive); in assay [4], 2.9% (inactive). For the same compound, in [5], the max response was -0.715% (inactive).

For the compound `O=C(O)c1cc(O)c(O)c(O)c1`, the Potency in [1] is 4.22 µM (active).

In the case of `Nc1ccc([As](=O)(O)O)cc1`, the Potency entry in [1] was “inactive”. The figures for the activation in assay [2] and in assay [3] were -0.538% (inactive) and -0.596% (inactive), respectively. The max response in [5] was -1.85% (inactive).

On to `Cc1cc(NS(=O)(=O)c2ccc(N)cc2)no1`, for which the outcome in assay [11] was inactive.

Consider `C[C@]12CCC(=O)C=C1CC[C@@H]1[C@@H]2CC[C@]2(C)C(=O)CC[C@@H]12`, for which the activation is -1.07% (inactive) and 0.979% (inactive) in assay [2]; 2.9% (inactive) and -2.01% (inactive) in assay [4]. Moreover, the Potency result in assay [8] and in assay [9] was “inactive” in each case. In addition, the result in assay [6] was inactive. Moreover, the max response in [5] was -0.773% (inactive) and -1.33% (inactive). Further, the Potency in assay [7] is 33.5 µM (active).

Consider `CC(C)(C)c1ccc(O)cc1`, for which the Potency entry in assay [1] was “inactive”. Further, the results for the activation in [2] and in assay [4] were -2.47% (inactive) and 0.343% (inactive), respectively.

Regarding `CCOP(=S)(OCC)Oc1ccc2c(C)c(Cl)c(=O)oc2c1`, the activation in assay [2] was -4.7% (inactive). Besides, the max response in [5] is -4.26% (inactive).

Turning to `CC(C)c1cccc(C(C)C)c1O`, the Potency entry in [1], in assay [8], in assay [9] and in assay [7] was “inactive” each time. The activation in assay [2] is 0.635% (inactive); in assay [3], 1.44% (inactive); in assay [4], 0.116% (inactive). Also, the compound was called inactive in assay [6]. Further, in [5], the max response is -5.67% (inactive).

`Clc1ccc(C(c2ccc(Cl)cc2)C(Cl)(Cl)Cl)cc1`: in assay [1], the Potency was 66.8 µM (active). Besides, the activation was 2.65% (inactive) in assay [2]; 2.81% (inactive) in assay [3]; 0.0892% (inactive) and -0.298% (inactive) in assay [4]. In addition, the Potency entry in [8] and in [9] was “inactive” throughout. In assay [6], the compound was classed as inactive. Further, the max response in [5] was 4.34% (inactive) and 1.18% (inactive).

On to `C[C@]12CCC(=O)C=C1CC[C@@H]1[C@@H]2CC[C@@]2(C)[C@H]1CC[C@]2(C)O`, for which the activation is 5.56% (inactive) in assay [2] and -0.473% (inactive) in [4]. In addition, the result in assay [6] and in assay [10] was inactive. In [5], the max response is 7.27% (inactive). In [7], the Potency is 16.8 µM (active).

As for `CCCC(C)(COC(N)=O)COC(N)=O`, the Potency result in assay [1], in assay [8], in assay [9] and in [7] was “inactive” throughout. For the same compound, the activation in assay [2] was 1.72% (inactive) and -1.16% (inactive); in assay [3] it was 0.11% (inactive) and -1.2% (inactive); in [4] it was 1.18% (inactive) and -0.314% (inactive). For the same compound, in assay [6], the result was inactive. The max response in [5] is -0.626% (inactive) and -5.23% (inactive).
